Screens deposited in PubChem BioAssay by National Center for Advancing Translational Sciences (NCATS).
Casp1 inh = blocks human caspase-1 allosterically or competitively; P29466; Caspase-1 enzyme, Ac-WEHD-AFC fluorogenic rate; Potency, µM (top dose mostly 57.5 µM), for inactives: at the top dose activity change, negative = inhibition, most hits filed as inhibitors; 75,000 tested, 0.03% active;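 further: plate controls were vehicle for no effect and no substrate for full effect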
Target sequence (P29466 120-297 limits assumed): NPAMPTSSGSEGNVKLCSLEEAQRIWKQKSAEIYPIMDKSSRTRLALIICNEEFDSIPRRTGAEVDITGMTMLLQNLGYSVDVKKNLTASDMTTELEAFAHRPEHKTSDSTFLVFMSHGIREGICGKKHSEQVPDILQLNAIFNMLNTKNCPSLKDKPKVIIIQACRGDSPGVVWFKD
Target sequence (P29466 317-404 limits assumed): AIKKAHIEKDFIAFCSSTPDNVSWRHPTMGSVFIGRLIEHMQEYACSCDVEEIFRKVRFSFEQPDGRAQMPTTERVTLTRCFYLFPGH
Caspase-7 inhib = blocks human caspase-7 allosterically or competitively; P55210; recombinant caspase-7, Ac-DEVD-AFC fluorescence rate; Potency, µM (titrated, usually from 57.5 µM), without a hit: top-dose activity change, negative = inhibition, most hits filed as inhibitors; 75,000 tested, 0.02% active; AID 889; active means well fitted inhibition curve with a large enough effect in the main read-out, with a control signal flat, not every such curve was filed as active; inconclusive means small, poorly fitted or top-dose-only effect, or a change in a side signal; further: % of control where 0% means no effect
Target sequence (P55210 24-198 limits assumed): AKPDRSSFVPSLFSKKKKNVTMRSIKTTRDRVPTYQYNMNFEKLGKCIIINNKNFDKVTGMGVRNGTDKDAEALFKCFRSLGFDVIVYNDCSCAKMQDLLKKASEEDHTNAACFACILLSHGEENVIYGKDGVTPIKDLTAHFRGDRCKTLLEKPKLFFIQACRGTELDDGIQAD
Target sequence (P55210 207-303 limits assumed): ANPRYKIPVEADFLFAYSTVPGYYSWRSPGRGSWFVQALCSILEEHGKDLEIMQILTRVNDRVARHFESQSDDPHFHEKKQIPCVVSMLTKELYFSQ
15-hLO inh = inhibitors of human 15-lipoxygenase (ALOX15). purified 15hLO-1, xylenol orange hydroperoxide absorbance. Potency, µM (doses to about 57.1 µM), without a hit: at the highest dose activity change, negative = inhibition, most hits filed as inhibitors. 74,000 tested, 1.4% active. AID 887; further: on the % scale 0 is the no-effect control and ±100 the full control effect; nearly all actives have a fitted effect of over 55% in size
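Inhibition is scored from a chromogenic endpoint. After 15 min enzyme-compound contact, arachidonic acid (50 uM final) reacts 6 min with 40 nM 15hLO-1 at room temperature, then Fe-XO reagent is added for 30 min and absorbance ratio recorded.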
USP2a inhib = USP2a (human) protease inhibition. USP2a enzymatic assay, qHTS inhibition. Potency, µM (titrated, usually from 38.3 µM), without a hit: top-dose activity change, negative = inhibition, usual class: inhibitors. 60,000 tested, 0.1% active. AID 927; further: nearly all actives have a fitted effect of over 60% in size
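Inhibition is measured in a cell-free coupled assay with 20 nM USP2 core, 20 nM Ub-PLA2 and 20 uM NBD C6-HPC, 2.5 h incubation. Activity normalized to NEM control.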
15-hLO-2 inh = blocks human 15-lipoxygenase 2 activity; O15296; purified 15hLO-2, xylenol orange hydroperoxide absorbance; Potency, µM (highest dose often 57.1 µM), inactives show at the highest dose activity change, negative = inhibition, actives largely listed as inhibitors; 110,000 tested, 0.56% active; further: on the % scale 0 is the no-effect control and ±100 the full control effect; nearly all actives have a fitted effect of over 60% in size
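Purified human 15hLO-2 (50 nM) preincubated 15 min with compound, then 45 uM arachidonic acid for 90 min at RT in 25 mM Hepes pH 7.5, 0.01% Triton X-100. Hydroperoxide detected by Fe-xylenol orange; 573/405 nm absorbance ratio.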
An asterisk follows results filed as active; ? = inconclusive; / = not tested or not shown; [ ] = remark or other dose. Shown is part of a subset that was picked to be rich in hits. Unless noted, the call rests on the fitted dose curve; in most records, active means well fitted curve in the direction sought with a large enough effect; inconclusive means small, poorly fitted or top-dose-only effect, or another doubt; inactive means no such curve, though single readings can be large; an effect the other way counts as inactive or inconclusive. Potency means the concentration at half of the fitted maximal effect.

SMILES | Casp1 inh | Caspase-7 inhib | 15-hLO inh | USP2a inhib | 15-hLO-2 inh
N#Cc1c(-c2ccncc2)c2c([nH]c1=S)CCCC2 | / | / | / | / | -23.2%
Cc1noc(C)c1-c1nccc(NCCN2CCOCC2)n1 | 0.4% | -2.8% | ? | 11.2% | 1.6%
O=C(CCN1c2ccccc2Sc2ccccc21)OCc1nnc(-c2ccccc2)o1 | -1.0% | / | ? | 6.8% | -10.7%
O=C1CCCC2=C1C(c1ccc(Br)cc1)c1c([nH]c(=S)[nH]c1=O)N2 (stereo not drawn) | -4.5% | -1.6% | 25.1µM* | 8.7% | 31.6µM*
COc1ccc(N2CCC(CNS(=O)(=O)c3cccc(C(F)(F)F)c3)C2)cc1 (stereo not drawn) | -2.8% | -0.8% | 0.794µM* | 8.8% | 8.5%[2.29 µM]
O=C1OC(=O)[C@@H]2[C@@H]1[C@@H]1CC[C@H]2O1 | 3.1% | 0.6% | 18.7% | -1.3% | 2.8%
CCOC(=O)c1cc(-c2ccccc2)sc1NC(=O)C(C)(C)C | / | / | / | / | 3.9%
c1ccc(N2CCN(c3nc4cc5c(cc4s3)OCO5)CC2)cc1 | 0.8% | -0.5% | 12.6µM* | -4.3% | -21.2%
O=S(=O)(NCc1ccccn1)c1cccc2cccnc12 | -1.1% | 2.1% | 8.9% | / | /
CC(=O)N(c1ccc2oc(=O)sc2c1)S(=O)(=O)c1ccccc1 | 3.0% | 0.2% | 15.8µM* | 47.9% | -13.4%
CCN1CC2=C(OC(N)=C(C#N)C2c2cccs2)/C(=C/c2cccs2)C1 (stereo not drawn) | ? | -27.0% | -29.9% | 22.7% | 3.2%
CCNCCNC(=O)c1c(O)c2ccccc2n(CC)c1=O | 0.1% | 1.1% | 13.9% | -3.0% | 12.6%
Cc1ccsc1C1C=C(c2cccc(Br)c2)Nc2ncnn21 (stereo not drawn) | / | ? | 15.8µM* | 41.2% | -4.6%
COc1cccc(N2C(=O)CC(Nc3ccc(N4CCOCC4)cc3)C2=O)c1 (stereo not drawn) | -0.1% | -1.0% | 12.6µM* | / | 12.6µM*
CNNCc1ccc(C(=O)NC(C)C)cc1 | -13.5%[25.7 µM] | -0.1%[25.7 µM] | 7.94µM* | 15.8%[17.1 µM] | 4.4%[25.6 µM]
CC1(C)CC(=O)C2=C(C1)OC1=C(C(=O)CC(C)(C)C1)C2c1ccc(O)cc1O | -8.7% | -8.5% | 3.16µM* | ? | ?
CCc1cc2c(nc1CC)CCN(CC/C(C)=N/O[C@@H](C)CN1CCCCc3nc(C)c(C)cc31)C2 | -1.9%[11.5 µM] | -2.4%[11.5 µM] | 7.2%[11.4 µM] | / | /
CCOC(=O)c1ccc(NCc2ccc(N(C)C)cc2)cc1 | / | / | / | / | 7.9%
CC(CN(C)C)NC(=O)c1ccc(Cc2nc3ccccc3[nH]2)cc1 (stereo not drawn) | -1.9% | 2.9% | -2.9% | / | /
NC([N-]/N=C/c1ccccn1)=[S]=[Fe].O=S(=O)(O)O | -3.3%[11.5 µM] | -0.8%[11.5 µM] | -11.9%[11.4 µM] | / | -13.4%[11.4 µM]
C#CCCCCCCCCCCCc1ccco1 | -1.9% | -2.1% | ? | -20.0% | 1.6%
N#Cc1c(-c2ccco2)cc(-c2ccccn2)nc1N | -2.7% | 0.2% | -0.4% | -3.2% | 17.5%
COc1cc2cc3c4c(cc(OC)c(OC)c4c2cc1OC)CCN3C | / | ? | -12.2%[25.6 µM] | / | 12.6µM*
O=C(NCCSc1c[nH]c2ccccc12)c1ccc(Br)o1 | -4.6% | -0.6% | 25.1µM* | / | /
O=C(CSCc1ccc(Cl)cc1)c1ccco1 | -3.1% | -8.3% | 31.6µM* | 8.1% | -23.1%
SMILES | Casp1 inh | Caspase-7 inhib | 15-hLO inh | USP2a inhib | 15-hLO-2 inh
COc1ccc(N2C(=O)CC(Nc3ccc(N4CCOCC4)cc3)C2=O)c(OC)c1 (stereo not drawn) | -5.0% | -0.5% | ? | 12.7% | 31.6µM*
N=C1Sc2ccccc2C2=NCCCN12 | 0.7% | 0.0% | ? | -4.2% | 12.6µM*
CN1CCc2nc(NC(=O)c3cccc(S(=O)(=O)N4CCc5ccccc54)c3)sc2C1 | ? | ? | 15.8µM* | 32.3% | 38.5%
CCSc1ccccc1C(=O)Nc1cc(C)on1 | -1.7% | 1.8% | 12.6µM* | -3.6% | -9.1%
O=C(CSc1ncn(-c2ccccc2)n1)Nc1ccc(Br)cn1 | -1.8% | -5.1% | 20µM* | 1.7% | ?
O=C1/C(=C/c2cccs2)SC(=S)N1c1ccccc1 | / | / | / | / | -3.9%
O=C(NC1CCN(C(=O)N2c3ccccc3Sc3ccccc32)CC1)c1ccccc1F | / | / | / | / | 15.8µM*
O=C(CSc1ccccn1)Nc1ccc(Br)cn1 | 1.4% | 1.4% | -6.6% | 0.5% | -2.6%
CN(C)c1ncc2nc(-c3ccccc3)c(=O)n(-c3ccccc3)c2n1 | / | ? | -5.9% | 60.6% | 3.5%
C[C@@H]1CC[C@@H]2C(=O)N3[C@@H](CC[C@@H](C)[C@@H]3c3ccc(-c4ccco4)cc3)C(=O)N2[C@H]1c1ccc(-c2ccco2)cc1 | -0.8%[11.5 µM] | -3.7%[11.5 µM] | -12.7%[11.4 µM] | / | /
Oc1ccc(-c2nc3ncccn3c2Nc2ccc3c(c2)OCO3)cc1 | -6.4% | -9.8% | 10µM* | 25.1% | -19.0%
COc1ccc(Oc2ncc3nc(-c4ccc(F)cc4)c(=O)n(Cc4cccs4)c3n2)cc1 | ? | ? | 1.3% | 250.0% | -10.7%
CCc1ccccc1N1CSC2=C(C#N)C(c3ccccc3F)CC(=O)N2C1 (stereo not drawn) | -9.5% | -22.5% | 3.16µM* | / | 10µM*
O=C(Nc1cccc2ccccc12)N1CC=C(c2ccccc2)CC1 | / | / | / | / | -9.7%
Nc1c(C(=O)N2CCCCC2)sc(=S)n1-c1ccccc1 | -1.0% | 0.1% | 10µM* | -0.6% | -12.7%
CCCCCCC1Cc2cc(OC)c(OC)cc2C(C(C(=O)OCC)C(=O)OCC)O1 (stereo not drawn) | 1.2%[11.5 µM] | -0.4%[11.5 µM] | -0.7%[11.4 µM] | / | /
CCN1C=C(Cc2cccs2)C2=C(C1)C(c1cccs1)C(C#N)=C(N)O2 (stereo not drawn) | -15.3% | -26.3% | 10µM* | 52.1% | 9.4%
Cc1ccc(-c2c3c([nH]c(=S)c2C#N)CCCC3)o1 | -2.2% | -14.6% | 10µM* | 25.2% | ?
Nc1ncnc2c1ncn2[C@@H]1O[C@@H](CO)[C@H](O)[C@@H]1O | 5.5% | 1.2% | -4.4% | -3.3% | -5.9%
C[C@@H]1CN2[C@H](c3ccc(Br)cc3)[C@H](C)CC[C@H]2C(=O)O1 | 2.7%[11.5 µM] | 0.5%[11.5 µM] | 4.9%[11.4 µM] | / | /
CCCC(=O)N(c1ccc2oc(=O)sc2c1)S(=O)(=O)c1cccs1 | -0.4% | 0.2% | 15.8µM* | 31.1% | -9.5%
CC(C)c1ccc(C2CC(=O)N3CN(Cc4ccco4)CSC3=C2C#N)cc1 (stereo not drawn) | -0.6% | -8.5% | 12.6µM* | 47.1% | ?
CC1=CC(C)(C)Nc2ccc(OC(=O)C(Cc3ccccc3)N3C(=O)c4ccccc4C3=O)cc21 (stereo not drawn) | / | / | / | / | -3.2%
